From PubChem BioAssay (NCI)
This is part of a sample that, as a whole, favours compounds with a hit. Of some 83,000 tested, about 20% had one in any assay.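 Testing used 96-well plates and a 48-hour single-concentration exposure. Example: -40 means 40% of the starting cells died.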 Values without a mark were called inactive. Active and inactive are the calls of the source. How the source made its calls: active means growth percent below 10; inactive means the rest.

Assays:
Test in all cases: NCI-60 one-dose screen, 48 h (100 = growth as untreated, 0 = no growth, -100 = all killed)
Settings in all cases: 10 µM unless noted
RPMI-8226 leukemia = tested on: RPMI-8226 leukemia
OVCAR-8 ovarian = tested on: OVCAR-8 ovarian
OVCAR-5 ovarian = tested on: OVCAR-5 ovarian
OVCAR-4 ovarian = tested on: OVCAR-4 ovarian
SK-OV-3 ovarian = tested on: SK-OV-3 ovarian
IGROV1 ovarian = tested on: IGROV1 ovarian
OVCAR-3 ovarian = tested on: OVCAR-3 ovarian
HS 578T breast = tested on: HS 578T breast
NCI/ADR-RES ovarian = tested on: NCI/ADR-RES ovarian
T-47D breast = tested on: T-47D breast
BT-549 breast = tested on: BT-549 breast
MDA-MB-435 melanoma = tested on: MDA-MB-435 melanoma
SW-620 colon = tested on: SW-620 colon
MCF7 breast = tested on: MCF7 breast
HCT-116 colon = tested on: HCT-116 colon
HCC-2998 colon = tested on: HCC-2998 colon
KM12 colon = tested on: KM12 colon

Row | Compound | growth (RPMI-8226 leukemia) | growth (OVCAR-8 ovarian) | growth (OVCAR-5 ovarian) | growth (OVCAR-4 ovarian) | growth (SK-OV-3 ovarian) | growth (IGROV1 ovarian) | growth (OVCAR-3 ovarian) | growth (HS 578T breast) | growth (NCI/ADR-RES ovarian) | growth (T-47D breast) | growth (BT-549 breast) | growth (MDA-MB-435 melanoma) | growth (SW-620 colon) | growth (MCF7 breast) | growth (HCT-116 colon) | growth (HCC-2998 colon) | growth (KM12 colon)
1 | O=C1CCC23OC(C(O)c4ccccc4N12)C1C(Br)=NOC13 (stereo unspecified) | 98.7% | 103% | 97.7% | 95.4% | 99% | 106% | 105% | 106% | 106% | 102% | 102% | 96.2% | 107% | 96.5% | 94.6% | 100% | 103%
2 | C=C1C(=O)O[C@H]2[C@H]1CC/C(COC(=O)N1CCC[C@H]1C(=O)Nc1ccc(OC)c(C(N)=O)c1O)=C\CC[C@@]1(C)O[C@@H]21 | 1.38% (active) | 44.4% | 68.5% | 52% | 88.8% | 14.7% | 4.49% (active) | 71.8% | 106% | 29.8% | 38.5% | 44.3% | 2.83% (active) | 12.1% | 14.8% | 94.8% | 67.2%
3 | CN(C)CCCn1c2c(c3cc(-c4ccco4)ccc3c1=O)C(=O)c1ccccc1-2 | 46.3% | 48% | 104% | 53% | 93.1% | 52.2% | 72% | 79.9% | 53.6% | 49.2% | 83.9% | 66.6% | 30.2% | -21.6% (active) | 26.6% | 71.7% | 44.4%
4 | CC(=O)OCC1OC(OC2C(COC(C)=O)OC(OCCC[S-])C(OC(C)=O)C2OC(C)=O)C(OC(C)=O)C(OC(C)=O)C1OC(C)=O.[Au+].c1ccc(CN2[CH-]N(Cc3ccccc3)C(c3ccccc3)=C2c2ccccc2)cc1 (stereo unspecified) | -6.87% (active) | 22% | 62.4% | 17.5% | 13% | 35.3% | -2.96% (active) | 47.5% | 96.6% | 18.8% | 25.3% | 18.9% | 18.5% | 7.42% (active) | 9.17% (active) | 45.2% | 26.7%
5 | C=C1C(=O)O[C@H]2[C@H]1CCC(/C=N/c1ncc(Br)cc1N)=C\CC[C@@]1(C)O[C@@H]21 | -24.1% (active) | 4.39% (active) | 49.4% | 37% | 69.3% | -1.81% (active) | -58.3% (active) | 32.4% | 58% | 5.65% (active) | 1.35% (active) | 22.6% | -62.7% (active) | -3.68% (active) | -52.6% (active) | 62.2% | 53.9%
6 | COC(=O)[C@]1(C)CCC[C@]2(C)[C@H]3C[C@H]4C(C(C)C)=C[C@]3(CC[C@H]21)[C@@H]1C(=O)N(CCC#N)C(=O)[C@@H]14 | 62% | 85.5% | 116% | 71.7% | 98.8% | 86.2% | 88.9% | 89.4% | 84.4% | 69.9% | 59.5% | 86.5% | 89.9% | 72.2% | 70.8% | 94.1% | 82.7%
7 | COc1ccc(-c2[nH]c3ccc(OC)cc3c2C=C(C#N)C#N)cc1 | -11.5% (active) | 57.3% | 55.8% | 39.5% | 41.7% | 39.1% | -14.1% (active) | 52.4% | 1.87% (active) | 33.8% | 55.1% | -62.5% (active) | 26.5% | 17.1% | 19% | 50.3% | 20.1%
8 | COc1ccc2[nH]c3nc4cnccc4cc3c2c1 | 101% | 97% | 128% | 101% | 95.3% | 89.3% | 104% | 110% | 104% | 94.6% | 104% | 109% | 104% | 82% | 97.9% | 117% | 93.2%
9 | C=C(C)[C@@H]1CC[C@]2(C(=O)OCCOCCOCC[P+](c3ccccc3)(c3ccccc3)c3ccccc3)CC[C@]3(C)[C@H](CC[C@@H]4[C@@]5(C)CC[C@H](OC(C)=O)C(C)(C)[C@@H]5CC[C@]43C)[C@@H]12 | -63.9% (active) | -78.2% (active) | -86.2% (active) | -82.1% (active) | -94.5% (active) | -83.9% (active) | -95.8% (active) | -48.3% (active) | 4.3% (active) | -76.7% (active) | -89.8% (active) | -91.3% (active) | -77.9% (active) | -76% (active) | -92.2% (active) | -88.4% (active) | -89.8% (active)
10 | COc1ccc(Sc2[nH]c(C(C)=O)c3ccccc23)cc1 | 41.4% | 88% | 94.1% | 71.2% | 19% | 83.6% | 68.3% | 83.9% | 40.8% | 56.5% | 50.1% | -23.4% (active) | 58.6% | 57.5% | 65.3% | 70.2% | 37%
11 | CCCS(=O)(=O)Nc1ccc(F)c(C(=O)c2c[nH]c3ncc(-c4ccc(OCCCC5CCCCN5)nc4)cc23)c1F (stereo unspecified) | 64% | 88.9% | 78.1% | 83.6% | 11.6% | 31.7% | 89.6% | 9.28% (active) | 100% | 17.7% | 57.5% | 25.9% | 116% | 69.4% | 70% | 108% | 103%
12 | COCCOCCOCc1n(Cc2ccc3ccccc3c2)c2ccccc2[n+]1Cc1ccc2ccccc2c1 | -6.22% (active) | 9.98% (active) | 21.4% | 17% | 2.88% (active) | -7.12% (active) | 7.16% (active) | 39.9% | 105% | -3.39% (active) | 1.44% (active) | 7.86% (active) | 18.9% | 7.6% (active) | 20.1% | 17.8% | -25.9% (active)
13 | NC[C@@H]1CCN(c2cc3c(cc2F)c(=O)n(N)c(=O)n3Cc2ccc(-c3ccccc3)cc2)C1 | 65.2% | 96.3% | 111% | 97.4% | 84.6% | 91.9% | 96.4% | 82.9% | 95.5% | 89% | 69.3% | 76.6% | 84.2% | 79.4% | 65.3% | 96% | 96.9%
14 | CCOC(=O)C(=Cc1c(-c2ccccc2)[nH]c2ccccc12)C(=O)OCC | -47.8% (active) | 39.4% | 98.3% | 49.9% | 94.5% | 34.7% | 38% | 59.5% | 24.7% | 21.1% | 67.1% | 14.5% | 53.5% | 41.6% | 41% | 80.7% | 24.1%
15 | CCOC(=O)c1cnn(-c2nc(-c3ccc(F)cc3)c(C#N)c(N3CCOCC3)n2)c1N | 103% | 100% | 95% | 101% | 101% | 102% | 113% | 103% | 96.7% | 83.9% | 95.6% | 99.1% | 104% | 89.9% | 99.5% | 111% | 105%
16 | CC1CCN(CCCCCOc2ccc3oc4ccccc4c(=O)c3c2)CC1 | 60.1% | 81% | 88.4% | 77.3% | 93.9% | 68.9% | 87.6% | 70.3% | 78.3% | 67.6% | 80.3% | 79.9% | 81.7% | 68.3% | 52.7% | 79.5% | 69.9%
17 | Cc1[nH]c2ncnc(Oc3ccc(NC(=O)Nc4ccc(Cl)c(C(F)(F)F)c4)cc3)c2c1C | 44.7% | 52% | 98% | 90.1% | 91.9% | 54.6% | 56.3% | 73.8% | 64.5% | 36.9% | 79.4% | 45.4% | 77.9% | 31.6% | 42.4% | 60.5% | 27.3%
18 | COc1cc(C(C)c2ccc3c(ccn3C)c2)cc(OC)c1OC (stereo unspecified) | 15.8% | 11.5% | 63.1% | 37.5% | 17.7% | 18.8% | -16.4% (active) | 35.1% | 13% | 57.3% | 12.7% | -40.6% (active) | 28% | 14.6% | 5.43% (active) | 23.4% | 10.3%
